Results from the supplement of paper PMC10849652.
About 7,900 targets were measured; listed, in parts, are those with a hit and a random draw of the rest. About 0.6% of all pairs of compound and target were hits.

Assays:
Assay in all cases: log2 fold change, soluble protein after heating vs DMSO (PISA); higher = thermal stabilisation; K562 cells, 10 uM, 30 min; active = over 0.2 and 3.5 SD of the protein, either way, in both replicates (recomputed)
[1] = compound: C1=CC=C(C=C1)[C@H](COC2=CC3=C(C=C2)NC(=O)N3)NC(=O)C4=CC=CN(C4=O)CC5=CC(=C(C=C5)F)F
Procedure, shortened: (§1)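 Thermal stability values are relative to control samples and come from duplicates. They are expressed as log2 fold changes. For measurement, K562 cells (2×10^6 cells/mL) received 10 μM compound for 30 min, and aliquots were heated for 3 min over 48°C-58°C, pooled, and extracted at 4°C in PBS with 0.5% NP-40. Soluble protein, the supernatant after 21,000xg for 90 min, was quantified by TMTpro 16plex LC-MS/MS with equalised channel sums.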

[2] = compound: CC1=C(SC2=C1C(=N[C@H](C3=NN=C(N32)C)CC(=O)N)C4=CC=C(C=C4)Cl)C
Procedure, shortened: as §1

[3] = compound: CC1=C2C(=CC=C1)N=C(N(C2=O)C3=CC=CC=C3C)CN4C=NC5=C(N=CN=C54)N
Procedure, shortened: as §1

[4] = compound: Cc1sc2c(c1C)C(c1ccc(Cl)cc1)=N[C@@H](CC(=O)OC(C)(C)C)c1nnc(C)n1-2
Procedure, shortened: as §1

[5] = compound: c1ccc([C@@H]2C[C@H]2NC2CCNCC2)cc1
Procedure, shortened: as §1

Sequence of UniProt A1X283 (A1X283 whole entry, looked up): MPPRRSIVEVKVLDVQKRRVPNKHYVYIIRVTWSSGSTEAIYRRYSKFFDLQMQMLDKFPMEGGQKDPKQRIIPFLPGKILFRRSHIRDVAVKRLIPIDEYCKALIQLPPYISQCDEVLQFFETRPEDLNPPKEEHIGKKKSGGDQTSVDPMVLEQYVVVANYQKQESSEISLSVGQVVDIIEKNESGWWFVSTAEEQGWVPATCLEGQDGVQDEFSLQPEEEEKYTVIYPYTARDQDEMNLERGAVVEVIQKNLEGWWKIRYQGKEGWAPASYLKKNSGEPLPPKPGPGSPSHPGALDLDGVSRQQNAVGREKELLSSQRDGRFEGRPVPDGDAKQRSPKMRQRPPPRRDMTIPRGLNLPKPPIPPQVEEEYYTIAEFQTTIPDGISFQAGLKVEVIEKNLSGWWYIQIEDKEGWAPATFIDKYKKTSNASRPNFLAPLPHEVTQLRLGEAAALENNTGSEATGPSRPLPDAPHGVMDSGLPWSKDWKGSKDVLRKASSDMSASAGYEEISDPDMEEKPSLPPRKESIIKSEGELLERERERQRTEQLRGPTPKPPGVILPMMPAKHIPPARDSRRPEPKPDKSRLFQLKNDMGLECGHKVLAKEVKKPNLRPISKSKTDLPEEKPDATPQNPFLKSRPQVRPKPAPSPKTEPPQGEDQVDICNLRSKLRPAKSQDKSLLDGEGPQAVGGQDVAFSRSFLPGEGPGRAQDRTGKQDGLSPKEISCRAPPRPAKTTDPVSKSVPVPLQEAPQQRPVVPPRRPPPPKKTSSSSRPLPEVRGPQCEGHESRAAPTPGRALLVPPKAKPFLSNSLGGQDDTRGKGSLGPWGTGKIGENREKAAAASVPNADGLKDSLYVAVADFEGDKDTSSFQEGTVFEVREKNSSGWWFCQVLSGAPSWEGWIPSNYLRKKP
Sequence of UniProt Q9BQY4 (Q9BQY4 whole entry, looked up): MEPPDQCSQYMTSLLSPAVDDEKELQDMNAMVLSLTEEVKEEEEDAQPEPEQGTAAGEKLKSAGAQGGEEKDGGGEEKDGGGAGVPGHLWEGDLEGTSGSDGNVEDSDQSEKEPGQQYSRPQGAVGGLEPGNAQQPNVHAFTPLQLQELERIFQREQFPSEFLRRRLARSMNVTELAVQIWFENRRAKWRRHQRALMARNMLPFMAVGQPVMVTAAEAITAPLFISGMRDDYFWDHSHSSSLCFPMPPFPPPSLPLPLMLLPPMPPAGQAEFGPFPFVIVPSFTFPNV
Sequence of UniProt Q6NT16 (Q6NT16 whole entry, looked up): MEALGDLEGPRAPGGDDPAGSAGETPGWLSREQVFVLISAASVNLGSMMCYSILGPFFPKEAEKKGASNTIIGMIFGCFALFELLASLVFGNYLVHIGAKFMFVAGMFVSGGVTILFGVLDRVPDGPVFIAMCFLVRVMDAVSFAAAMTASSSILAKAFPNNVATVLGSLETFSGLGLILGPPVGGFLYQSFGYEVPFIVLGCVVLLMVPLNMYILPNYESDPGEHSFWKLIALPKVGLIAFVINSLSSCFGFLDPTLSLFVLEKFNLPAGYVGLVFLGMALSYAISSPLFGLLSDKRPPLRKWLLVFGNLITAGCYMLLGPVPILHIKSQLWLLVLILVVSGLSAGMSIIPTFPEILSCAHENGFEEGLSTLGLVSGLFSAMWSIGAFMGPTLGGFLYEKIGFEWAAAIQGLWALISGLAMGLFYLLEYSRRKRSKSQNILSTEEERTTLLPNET
Sequence of UniProt Q13546 (Q13546 whole entry, looked up): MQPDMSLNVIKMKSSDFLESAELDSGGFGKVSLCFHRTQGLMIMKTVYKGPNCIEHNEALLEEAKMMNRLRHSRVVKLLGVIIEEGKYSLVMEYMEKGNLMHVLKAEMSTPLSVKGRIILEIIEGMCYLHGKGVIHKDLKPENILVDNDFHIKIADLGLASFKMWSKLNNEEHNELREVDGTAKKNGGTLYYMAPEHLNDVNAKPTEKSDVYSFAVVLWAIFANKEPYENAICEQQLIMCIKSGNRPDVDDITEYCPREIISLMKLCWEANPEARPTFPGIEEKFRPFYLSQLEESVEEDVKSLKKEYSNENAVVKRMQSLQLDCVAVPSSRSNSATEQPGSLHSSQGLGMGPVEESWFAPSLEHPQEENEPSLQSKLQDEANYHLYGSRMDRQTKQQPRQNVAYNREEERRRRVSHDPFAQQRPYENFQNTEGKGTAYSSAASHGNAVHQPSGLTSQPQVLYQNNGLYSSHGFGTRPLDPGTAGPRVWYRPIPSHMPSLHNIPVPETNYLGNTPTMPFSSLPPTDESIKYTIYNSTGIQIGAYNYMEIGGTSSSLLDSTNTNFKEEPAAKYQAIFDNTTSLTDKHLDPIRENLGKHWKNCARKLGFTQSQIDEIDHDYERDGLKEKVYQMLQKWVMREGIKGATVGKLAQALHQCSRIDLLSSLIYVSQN
Sequence of UniProt Q9UKM9 (Q9UKM9 whole entry, looked up): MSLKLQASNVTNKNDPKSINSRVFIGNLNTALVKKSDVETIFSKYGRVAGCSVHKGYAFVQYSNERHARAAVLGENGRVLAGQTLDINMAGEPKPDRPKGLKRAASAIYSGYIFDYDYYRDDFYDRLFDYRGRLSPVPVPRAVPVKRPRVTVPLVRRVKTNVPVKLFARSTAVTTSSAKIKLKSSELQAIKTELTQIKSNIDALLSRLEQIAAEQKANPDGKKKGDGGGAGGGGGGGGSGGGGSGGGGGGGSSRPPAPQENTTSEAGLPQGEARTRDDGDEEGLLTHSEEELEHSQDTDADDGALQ
Sequence of UniProt Q99496 (Q99496 whole entry, looked up): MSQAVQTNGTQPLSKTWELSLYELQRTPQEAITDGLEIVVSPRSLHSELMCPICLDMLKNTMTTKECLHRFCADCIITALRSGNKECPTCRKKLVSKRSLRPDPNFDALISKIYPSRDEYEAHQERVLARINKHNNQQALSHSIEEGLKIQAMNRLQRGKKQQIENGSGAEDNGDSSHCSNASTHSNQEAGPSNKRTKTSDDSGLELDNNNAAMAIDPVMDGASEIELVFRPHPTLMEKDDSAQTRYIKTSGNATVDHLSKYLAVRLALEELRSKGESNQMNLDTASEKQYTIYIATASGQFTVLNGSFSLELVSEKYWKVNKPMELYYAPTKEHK
Sequence of UniProt P43003 (P43003 whole entry, looked up): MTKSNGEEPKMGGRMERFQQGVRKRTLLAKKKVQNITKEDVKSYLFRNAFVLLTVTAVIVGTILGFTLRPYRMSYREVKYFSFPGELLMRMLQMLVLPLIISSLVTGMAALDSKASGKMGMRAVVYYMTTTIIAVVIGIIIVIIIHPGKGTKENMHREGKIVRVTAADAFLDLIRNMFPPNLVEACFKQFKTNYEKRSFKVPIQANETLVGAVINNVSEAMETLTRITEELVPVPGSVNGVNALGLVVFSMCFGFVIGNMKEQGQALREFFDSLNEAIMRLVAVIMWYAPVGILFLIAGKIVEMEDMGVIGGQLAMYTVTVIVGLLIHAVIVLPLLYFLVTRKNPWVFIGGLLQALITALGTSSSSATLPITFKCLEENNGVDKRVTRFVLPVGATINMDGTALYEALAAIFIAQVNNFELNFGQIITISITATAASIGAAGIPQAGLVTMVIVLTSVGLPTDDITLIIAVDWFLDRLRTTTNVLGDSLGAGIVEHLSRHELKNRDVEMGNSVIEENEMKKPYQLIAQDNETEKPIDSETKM
Sequence of UniProt Q15382 (Q15382 whole entry, looked up): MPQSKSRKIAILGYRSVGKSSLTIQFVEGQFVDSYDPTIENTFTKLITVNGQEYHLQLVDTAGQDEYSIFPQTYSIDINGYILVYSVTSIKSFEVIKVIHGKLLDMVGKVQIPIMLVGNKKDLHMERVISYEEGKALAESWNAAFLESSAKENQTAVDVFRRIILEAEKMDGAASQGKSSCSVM
Sequence of UniProt P63208 (P63208 whole entry, looked up): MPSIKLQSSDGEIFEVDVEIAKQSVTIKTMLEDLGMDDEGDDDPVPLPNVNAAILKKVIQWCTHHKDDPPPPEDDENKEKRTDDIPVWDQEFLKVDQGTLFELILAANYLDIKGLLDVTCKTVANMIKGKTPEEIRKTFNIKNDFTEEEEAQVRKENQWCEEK
Sequence of UniProt Q99719 (Q99719 whole entry, looked up): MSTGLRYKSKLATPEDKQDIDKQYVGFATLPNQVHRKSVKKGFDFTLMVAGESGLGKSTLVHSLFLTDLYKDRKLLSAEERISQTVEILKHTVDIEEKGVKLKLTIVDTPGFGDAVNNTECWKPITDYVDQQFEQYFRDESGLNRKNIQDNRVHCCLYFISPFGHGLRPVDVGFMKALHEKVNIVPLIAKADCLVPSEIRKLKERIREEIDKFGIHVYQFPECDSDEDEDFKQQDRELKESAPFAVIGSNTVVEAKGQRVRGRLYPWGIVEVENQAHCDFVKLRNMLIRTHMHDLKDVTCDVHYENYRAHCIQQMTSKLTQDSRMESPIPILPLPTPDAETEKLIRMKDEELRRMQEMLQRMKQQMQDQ
Sequence of UniProt Q06609 (Q06609 whole entry, looked up): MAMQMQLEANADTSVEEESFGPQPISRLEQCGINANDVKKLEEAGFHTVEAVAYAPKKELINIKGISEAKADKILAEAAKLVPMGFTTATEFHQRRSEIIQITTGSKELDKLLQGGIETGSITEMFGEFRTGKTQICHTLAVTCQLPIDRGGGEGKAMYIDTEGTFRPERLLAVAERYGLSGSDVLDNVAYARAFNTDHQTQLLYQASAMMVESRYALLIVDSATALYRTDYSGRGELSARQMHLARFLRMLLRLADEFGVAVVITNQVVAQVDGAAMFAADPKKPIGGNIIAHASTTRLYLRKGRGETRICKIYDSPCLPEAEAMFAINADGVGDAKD
Sequence of UniProt O43665 (O43665 whole entry, looked up): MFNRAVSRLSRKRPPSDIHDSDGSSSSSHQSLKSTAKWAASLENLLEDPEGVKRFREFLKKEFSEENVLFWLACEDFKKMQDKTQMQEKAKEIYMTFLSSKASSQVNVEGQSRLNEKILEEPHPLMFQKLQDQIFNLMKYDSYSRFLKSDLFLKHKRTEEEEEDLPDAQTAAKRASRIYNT
Sequence of UniProt Q99643 (Q99643 whole entry, looked up): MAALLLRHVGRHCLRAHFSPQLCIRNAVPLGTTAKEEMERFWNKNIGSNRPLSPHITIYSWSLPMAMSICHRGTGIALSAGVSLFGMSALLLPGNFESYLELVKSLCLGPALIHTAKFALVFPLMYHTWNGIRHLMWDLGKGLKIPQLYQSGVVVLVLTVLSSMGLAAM

Target | log2 fold change [1] | log2 fold change [2] | log2 fold change [3] | log2 fold change [4] | log2 fold change [5]
SLC12A9 (UniProt Q9BXP2) | 0.013 (inactive) | -0.002 (inactive) | 0.014 (inactive) | -0.035 (inactive) | 0.028 (inactive)
SART3, A0A499FI31 | -0.008 (inactive) | 0.015 (inactive) | 0.056 (inactive) | -0.08 (inactive) | -0.006 (inactive)
RHOXF2 (UniProt Q9BQY4) | 0.004 (inactive) | -0.031 (inactive) | 0.024 (inactive) | 0.012 (inactive) | 0.057 (inactive)
SLC12A5 (UniProt Q9H2X9) | 0.102 (inactive) | 0.099 (inactive) | 0.066 (inactive) | -0.064 (inactive) | 0.055 (inactive)
RHEB (UniProt Q15382) | 0.008 (inactive) | 0.04 (inactive) | 0.055 (inactive) | -0.048 (inactive) | -0.001 (inactive)
RAC3 (UniProt P60763) | -0.006 (inactive) | 0.028 (inactive) | 0.029 (inactive) | -0.025 (inactive) | -0.147 (inactive)
SEPTIN5 (UniProt Q99719) | -0.021 (inactive) | 0.069 (inactive) | 0.014 (inactive) | -0.045 (inactive) | -0.016 (inactive)
SERINC3 (UniProt Q13530) | -0.062 (inactive) | 0.045 (inactive) | 0.071 (inactive) | -0.062 (inactive) | 0.133 (inactive)
SKP1 (UniProt P63208) | -0.035 (inactive) | -0.008 (inactive) | 0 (inactive) | -0.036 (inactive) | -0.017 (inactive)
RPRD1B (UniProt Q9NQG5) | -0.006 (inactive) | 0.06 (inactive) | 0.043 (inactive) | 0.009 (inactive) | 0.014 (inactive)
RTN4IP1 (UniProt Q8WWV3) | 0 (inactive) | 0.07 (inactive) | 0.999 (active) | -0.051 (inactive) | -0.108 (inactive)
RANBP2 (UniProt P49792) | -0.094 (inactive) | 0 (inactive) | 0.114 (inactive) | -0.085 (inactive) | -0.089 (inactive)
RRAGC (UniProt Q9HB90) | 0.009 (inactive) | 0.104 (inactive) | 0.095 (inactive) | -0.041 (inactive) | 0.009 (inactive)
RAPGEF4 (UniProt Q8WZA2) | -0.038 (inactive) | 0.152 (inactive) | 0.268 (inactive) | -0.028 (inactive) | -0.176 (inactive)
RNASEH2A (UniProt O75792) | -0.008 (inactive) | 0.065 (inactive) | 0.183 (inactive) | -0.025 (inactive) | -0.01 (inactive)
RSL1D1 (UniProt O76021) | 0.18 (inactive) | -0.349 (inactive) | -0.241 (inactive) | 0.178 (inactive) | 0.031 (inactive)
RPS6KA2 isoform 2 (UniProt Q15349) | -0.016 (inactive) | 0.045 (inactive) | 0.087 (inactive) | -0.015 (inactive) | -0.02 (inactive)
RAB5C isoform 2 (UniProt P51148) | -0.007 (inactive) | -0.009 (inactive) | -0.022 (inactive) | 0.011 (inactive) | 0.018 (inactive)
RHOA (UniProt P61586) | 0.01 (inactive) | -0.058 (inactive) | -0.095 (inactive) | -0.041 (inactive) | 0.021 (inactive)
RPL31 (UniProt P62899) | 0.106 (inactive) | -0.241 (inactive) | -0.22 (inactive) | 0.202 (inactive) | 0 (inactive)
RNF14 (UniProt Q9UBS8) | -0.031 (inactive) | -0.005 (inactive) | -0.048 (inactive) | -0.013 (inactive) | 0.03 (inactive)
RAVER1 (UniProt E9PAU2) | -0.138 (inactive) | -0.204 (inactive) | 0.283 (inactive) | -0.19 (inactive) | 0.053 (inactive)
RALA (UniProt P11233) | 0.021 (inactive) | 0.046 (inactive) | 0.027 (inactive) | -0.016 (inactive) | 0.069 (inactive)
SEH1L isoform 1 (UniProt Q96EE3) | -0.003 (inactive) | 0.06 (inactive) | -0.003 (inactive) | -0.014 (inactive) | 0.017 (inactive)
RARS (UniProt P54136) | -0.057 (inactive) | -0.081 (inactive) | -0.02 (inactive) | 0.169 (inactive) | 0.024 (inactive)
RPS3A (UniProt P61247) | 0.053 (inactive) | -0.162 (inactive) | -0.139 (inactive) | 0.099 (inactive) | 0 (inactive)
RNF167 (UniProt Q9H6Y7) | -0.025 (inactive) | -0.011 (inactive) | 0.002 (inactive) | -0.017 (inactive) | 0.001 (inactive)

Target | log2 fold change [1] | log2 fold change [2] | log2 fold change [3] | log2 fold change [4] | log2 fold change [5]
RPA1 (UniProt P27694) | -0.032 (inactive) | 0.025 (inactive) | 0.087 (inactive) | -0.047 (inactive) | 0.011 (inactive)
RAB33B (UniProt Q9H082) | 0.003 (inactive) | -0.028 (inactive) | 0.116 (inactive) | -0.016 (inactive) | 0.069 (inactive)
RABGAP1L isoform 3 (UniProt Q5R372) | 0.007 (inactive) | 0.024 (inactive) | 0.033 (inactive) | -0.015 (inactive) | -0.005 (inactive)
RAD51 (UniProt Q06609) | -0.006 (inactive) | 0.142 (inactive) | -0.037 (inactive) | 0 (inactive) | -0.053 (inactive)
ROCK1 (UniProt Q13464) | -0.017 (inactive) | 0.027 (inactive) | 0.032 (inactive) | -0.018 (inactive) | -0.015 (inactive)
SCYL3 isoform 2 (UniProt Q8IZE3) | -0.014 (inactive) | -0.006 (inactive) | 0.055 (inactive) | 0.041 (inactive) | -0.113 (inactive)
SLC1A5 (UniProt Q15758) | -0.003 (inactive) | 0.035 (inactive) | -0.026 (inactive) | 0.013 (inactive) | 0.022 (inactive)
SACM1L (UniProt Q9NTJ5) | 0 (inactive) | 0.048 (inactive) | 0.064 (inactive) | -0.044 (inactive) | 0.006 (inactive)
RPS13 (UniProt P62277) | 0.142 (inactive) | -0.234 (inactive) | -0.246 (inactive) | 0.213 (inactive) | 0 (inactive)
RPS12 (UniProt P25398) | 0.032 (inactive) | -0.092 (inactive) | -0.066 (inactive) | 0.011 (inactive) | -0.019 (inactive)
SH3PXD2B (UniProt A1X283) | 0.07 (inactive) | 0.029 (inactive) | 0.001 (inactive) | -0.038 (inactive) | -0.046 (inactive)
RRP9 (UniProt O43818) | 0.036 (inactive) | -0.136 (inactive) | 0.02 (inactive) | 0.015 (inactive) | 0.1 (inactive)
RETSAT (UniProt Q6NUM9) | 0.028 (inactive) | 0.114 (inactive) | 0.119 (inactive) | -0.15 (inactive) | 0.042 (inactive)
SH3GLB2 (UniProt Q9NR46) | -0.029 (inactive) | 0.064 (inactive) | 0.029 (inactive) | 0.004 (inactive) | -0.063 (inactive)
RBM8A (UniProt Q9Y5S9) | -0.02 (inactive) | -0.005 (inactive) | -0.062 (inactive) | 0.029 (inactive) | 0.045 (inactive)
RALY (UniProt Q9UKM9) | 0.102 (inactive) | -0.379 (inactive) | -0.243 (inactive) | 0.031 (inactive) | 0.003 (inactive)
SLC1A3 (UniProt P43003) | -0.031 (inactive) | 0.003 (inactive) | -0.016 (inactive) | 0.17 (inactive) | 0.039 (inactive)
RAD50, A0A494C0Y7 | -0.1 (inactive) | -0.003 (inactive) | 0.194 (inactive) | 0.104 (inactive) | 0.118 (inactive)
SLC18B1 (UniProt Q6NT16) | 0.015 (inactive) | 0.028 (inactive) | 0.061 (inactive) | 0.009 (inactive) | -0.039 (inactive)
RGS10 (UniProt O43665) | 0.014 (inactive) | 0.042 (inactive) | -0.035 (inactive) | -0.022 (inactive) | -0.058 (inactive)
SDHC (UniProt Q99643) | -0.052 (inactive) | 0.004 (inactive) | -0.056 (inactive) | -0.018 (inactive) | 0.163 (inactive)
RNF2 (UniProt Q99496) | 0.067 (inactive) | 0.014 (inactive) | 0.153 (inactive) | 0.064 (inactive) | 0.085 (inactive)
RETREG3 (UniProt Q86VR2) | 0.076 (inactive) | 0.085 (inactive) | 0.007 (inactive) | -0.046 (inactive) | -0.037 (inactive)
RPS6KA3 (UniProt P51812) | -0.044 (inactive) | 0.05 (inactive) | 0.036 (inactive) | -0.034 (inactive) | -0.006 (inactive)
RPS27A (UniProt P62979) | 0.076 (inactive) | -0.111 (inactive) | -0.281 (inactive) | 0.108 (inactive) | -0.025 (inactive)
RIPK1 (UniProt Q13546) | -0.058 (inactive) | -0.134 (inactive) | 0.033 (inactive) | -0.048 (inactive) | -0.049 (inactive)
